Results reported in PubChem BioAssay (NCATS).
Results filed as inconclusive are left out. Where a call stands in place of a potency, no number is given. Unmarked numbers belong to inactive results. The source made the active and inactive calls. Unless noted, the call rests on the fitted dose curve; in most records, active means well fitted curve in the direction sought with a large enough effect; inconclusive means small, poorly fitted or top-dose-only effect, or another doubt; inactive means no such curve, though single readings can be large; an effect the other way counts as inactive or inconclusive.

Columns and labels:
[1] = molecular target: Voltage-gated inwardly rectifying potassium channel KCNH2 (Homo sapiens) (UniProt Q12809); assay: qHTS Assay for Small Molecule Inhibitors of the Human hERG Channel Activity (AID 588834);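 further: top concentration of the series differs between compounds; lower thallium flux fluorescence means stronger hERG block; nearly all actives have a fitted effect of over 50% in size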
Sequence of Voltage-gated inwardly rectifying potassium channel KCNH2 (Homo sapiens) (Q12809 whole entry, looked up): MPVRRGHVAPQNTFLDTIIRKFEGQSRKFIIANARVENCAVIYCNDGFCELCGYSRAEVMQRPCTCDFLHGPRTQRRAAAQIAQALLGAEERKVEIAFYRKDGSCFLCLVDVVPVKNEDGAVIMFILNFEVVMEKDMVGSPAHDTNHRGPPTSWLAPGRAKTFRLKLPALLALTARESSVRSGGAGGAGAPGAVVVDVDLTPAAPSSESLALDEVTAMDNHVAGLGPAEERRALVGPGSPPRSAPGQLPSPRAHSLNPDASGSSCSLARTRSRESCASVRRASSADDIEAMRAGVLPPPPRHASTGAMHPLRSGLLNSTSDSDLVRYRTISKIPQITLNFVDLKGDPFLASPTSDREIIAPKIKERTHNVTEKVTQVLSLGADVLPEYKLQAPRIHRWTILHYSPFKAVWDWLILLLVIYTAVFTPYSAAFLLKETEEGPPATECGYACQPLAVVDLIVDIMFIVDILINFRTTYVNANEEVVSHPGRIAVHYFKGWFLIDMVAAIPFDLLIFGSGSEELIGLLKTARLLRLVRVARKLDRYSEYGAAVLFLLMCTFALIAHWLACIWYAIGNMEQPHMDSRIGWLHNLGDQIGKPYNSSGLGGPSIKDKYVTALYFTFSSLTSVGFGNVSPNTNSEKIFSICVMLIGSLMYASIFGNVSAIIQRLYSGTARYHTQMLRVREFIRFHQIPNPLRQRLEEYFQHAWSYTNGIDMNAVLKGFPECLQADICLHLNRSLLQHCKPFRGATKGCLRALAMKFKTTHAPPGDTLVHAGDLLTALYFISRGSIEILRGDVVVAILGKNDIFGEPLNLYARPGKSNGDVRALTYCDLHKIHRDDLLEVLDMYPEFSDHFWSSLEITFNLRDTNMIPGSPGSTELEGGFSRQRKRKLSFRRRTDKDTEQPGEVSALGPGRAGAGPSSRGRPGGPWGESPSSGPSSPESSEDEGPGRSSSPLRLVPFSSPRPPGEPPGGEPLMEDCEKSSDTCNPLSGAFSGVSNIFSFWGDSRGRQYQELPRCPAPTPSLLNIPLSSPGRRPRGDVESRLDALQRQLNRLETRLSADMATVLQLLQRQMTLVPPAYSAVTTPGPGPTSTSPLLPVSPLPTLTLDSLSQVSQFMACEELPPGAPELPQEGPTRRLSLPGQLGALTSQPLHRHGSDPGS
In short: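 Measured: FluxOR fluorescence after thallium stimulation in U2OS cells transduced with hERG by baculovirus. Compounds pre-incubated around 10 min; medium Opti-MEM with 2% FCS. AC50 from Hill equation.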

[2] = S16 Schwann cell viability assay (CellTiter-Glo assay) (AID 624031);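 further: cellular ATP luminescence as a viability measure; nearly all actives have a fitted effect of over 70% in size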
In short: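 Native S16 Schwann cells (rat), serum-containing medium, overnight attachment then 24 h drug exposure at 37 °C/5% CO2. CellTiter-Glo ATP signal; normalized to cell-free and vehicle wells.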

[3] = S16 Schwann cell PMP22 intronic element beta-lactamase assay (AID 624044; calls by dose curve; further: nearly all actives have a fitted effect of over 15% in size); details: S16 rat Schwann cells, PMP22 element beta-lactamase FRET, 24 h; ratio activity, negative = inhibition: at 38.3 µM (top of the series) unless noted
In short: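 Rat S16 Schwann cells with beta-Lac driven by a PMP22 intronic element, compound-treated 24 h at 37 °C. LiveBLAzer FRET B/G read: 460 nm normalized to potassium clavulanate vs DMSO; 535 nm FRET as viability; concentration-effect curves classified.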

[4] = S16 Schwann cell PMP22 intronic element firefly luciferase assay (AID 624032); further: nearly all actives have a fitted effect of over 30% in size; further: potency means the concentration at half of the fitted maximal effect
In short: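 Rat S16 Schwann cells stably carrying a PMP22 intronic element-driven Fluc reporter were seeded overnight, then exposed to compounds for 24 h at 37 °C. Luminescence was normalized to PTC124 (positive control) and DMSO (0% activity).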

[5] = molecular target: Luciferin 4-monooxygenase (Photinus pyralis) (UniProt P08659); assay: Biochemical firefly luciferase enzyme assay for NPC (AID 624030);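 further: purified P. pyralis luciferase at 10 nM with luciferin and ATP substrate; nearly all actives have a fitted effect of over 70% in size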
Sequence of Luciferin 4-monooxygenase (Photinus pyralis) (P08659 whole entry, looked up): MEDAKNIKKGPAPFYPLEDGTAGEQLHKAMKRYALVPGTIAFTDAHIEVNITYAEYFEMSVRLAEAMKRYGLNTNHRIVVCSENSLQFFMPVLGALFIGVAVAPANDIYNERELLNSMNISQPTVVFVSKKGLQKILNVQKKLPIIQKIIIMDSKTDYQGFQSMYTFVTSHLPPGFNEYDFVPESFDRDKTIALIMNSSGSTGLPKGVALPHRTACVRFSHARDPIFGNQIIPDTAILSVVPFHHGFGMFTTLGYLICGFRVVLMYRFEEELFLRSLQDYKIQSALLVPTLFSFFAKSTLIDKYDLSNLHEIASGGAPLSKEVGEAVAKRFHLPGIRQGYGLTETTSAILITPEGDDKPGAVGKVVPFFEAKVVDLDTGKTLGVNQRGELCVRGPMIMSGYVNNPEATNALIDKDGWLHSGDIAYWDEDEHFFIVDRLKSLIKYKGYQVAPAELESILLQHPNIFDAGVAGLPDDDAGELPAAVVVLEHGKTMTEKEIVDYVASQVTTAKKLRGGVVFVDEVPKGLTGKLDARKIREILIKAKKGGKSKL
In short: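 Counter-screen for direct inhibition of the luciferase enzyme by approved-drug library compounds, run at 10 nM enzyme in 50 mM Tris acetate (final). Luminescence was read within 5 min of enzyme-buffer addition and normalized to PTC124 versus DMSO (0%).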

| Structure (SMILES) | Potency [1] | Potency [2] | ratio activity, negative = inhibition [3] | Potency [4] | Potency [5] |
| --- | --- | --- | --- | --- | --- |
| C#C[C@]1(O)CC[C@@H]2[C@H]3CCC4=CC(=O)CC[C@H]4[C@H]3C(=C)C[C@@]21CC | inactive | inactive | -9.17% (active) |  |  |
| O=C(O)[C@H]1C(=CCO)O[C@H]2CC(=O)N12 | inactive | inactive | -34.7% | inactive |  |
| CCSc1ccc2c(c1)N(CCCN1CCN(C)CC1)c1ccccc1S2 |  | inactive | 0.419% [at 17.1 µM] | inactive | inactive |
| CCOc1cc(-c2nccc3cc(OC)c(OC)cc23)cc(OCC)c1OCC | inactive |  | -11.1% |  |  |
| COc1cc(C)c(/C=C/C(C)=C/C=C/C(C)=C/C(=O)O)c(C)c1C | inactive | inactive | -28.2% | 0.572 µM (active) |  |
| C(=C\c1ccncc1)/c1ccccc1 | inactive |  | -6.31% | inactive |  |
| S=C1SCN(Cc2ccccc2)CN1Cc1ccccc1 |  |  | -11.2% | 14.4 µM (active) | inactive |
| Cc1ncc(C[n+]2csc(CCOP(=O)(O)OP(=O)(O)O)c2C)c(N)n1 |  | inactive | -0.395% | inactive | inactive |
